Experimental data reported in PubChem BioAssay (NCI).
Compounds without any hit were thinned out: in the full panel of roughly 83,000, 20% have a hit.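 Single-dose data. Exposure time 48 hours. Values below 10 considered active.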 Values without a mark were called inactive. Calls of active or inactive are those of the source.

These compounds were tested on U251 CNS (assay: NCI-60 one-dose screen, 48 h (100 = growth as untreated, 0 = no growth, -100 = all killed)). Details: 10 µM.

Compound	growth
O=C(CN1CCNCC1)N1CCOCC1	106%
CC1CCC2C(C)(C)C3CC12CC1OC13C (configuration not stated)	102%
COc1cc(OC)c2ccc(=O)oc2c1	98.8%
CCN(CC)CCCC(C)Nc1ccnc(/C=C/c2ccc(Cl)cc2)c1 (configuration not stated)	-58.1% (active)
COC1=CC(=O)c2nc(Cl)ccc2C1=O	-42.5% (active)
COc1ccccc1NC(=O)C1=C(C)NC(C)=C(C(=O)Nc2ccccc2OC)C1c1cccc([N+](=O)[O-])c1	76%
N=c1c(C(=O)OCc2ccccc2)ncc(CCl)n1O	71.4%
Cc1nc2c(ccc3ccccc32)s1	99.3%
CC(=O)OCC1OC(OC2=C(CC=C(C)C)C(=O)c3ccccc3C2=O)C(OC(C)=O)C(OC(C)=O)C1OC(C)=O (configuration not stated)	8.23% (active)
O=S(=O)(O)CC(O)CN1CCN(CCO)CC1 (configuration not stated)	106%
Cc1cc(OCCO)cc(C)c1Cl	110%
CC1Cc2ccccc2O1 (configuration not stated)	111%
O=c1cc(-c2ccccc2)oc2c1ccc1ccccc12	83.8%
CCOC(=O)C1=C(C)NC(=O)NC1c1cccs1 (configuration not stated)	109%
CC(=O)c1ccc(C)c(N)c1	98.4%
COc1ccc(/C=C/c2cccc[n+]2C)cc1	77.6%
NC(=S)NN=C1CCCC1	73.2%
CCN(CC)c1ccc2nc3ccc(=[N+](CC)CC)cc-3oc2c1	-13.9% (active)
CCCC(=O)Nc1ccc2c(c1)CN1C(=O)c3ccccc3C1=N2	98.6%

Compound	growth
O=C(O)CCCC(=O)O	94.3%
O=[N+]([O-])c1ccc(/C=C/C=C/c2ccccc2)c(Cl)c1	92%
Cc1cc2nc(CC(=O)c3ccccc3)c(=O)[nH]c2cc1C	95.4%
N#Cc1c(N)sc(=S)c2c1CCCC2	107%
CCCCCCCCOC(=O)c1ccccn1	110%
CCN(CC)C(=O)/C=C(/C)c1ccccc1	105%
CC1C(=O)c2ccccc2CC1C(=O)O (configuration not stated)	97.1%
CCOc1ccc2[nH]c(=S)sc2c1	106%
CCC(C)(O)c1ccc(C)cc1 (configuration not stated)	105%
O=c1c2ccccc2c(Br)c(Br)c2ccccc12	91%
O=[N+]([O-])c1ccc(Sc2ccncn2)c([N+](=O)[O-])c1	106%
C/C(=C\c1cc(Cl)ccc1OCC(=O)O)[N+](=O)[O-]	102%
COc1nc(N)nc2c1ncn2C1OC(CO)CC1O (configuration not stated)	112%
O=c1cc2oc3cc(O)c(O)cc3c(-c3ccccc3O)c-2cc1O	58.4%
COc1cc(C(=O)N/N=C/c2cccc([N+](=O)[O-])c2)cc(OC)c1OC	55.6%
CC1(C)Nc2cccc3c(N=Nc4ccc(N=Nc5ccccc5)c5ccccc45)ccc(c23)N1	110%
Oc1ccc(Cc2ccccc2)c2cccnc12	12.6%
O=[N+]([O-])c1cccc2nsnc12	104%
CC(C)CCCC(=O)O	103%

Each compound was assayed on PC-3 prostate in the same assay as above. Details: 10 µM.

Compound	growth
CNc1nc(NC)c2cn[nH]c2n1	91.9%
O=C(CN1CCNCC1)N1CCOCC1	100%
CC1CCC2C(C)(C)C3CC12CC1OC13C (configuration not stated)	99.5%
COc1cc(OC)c2ccc(=O)oc2c1	100%
CCN(CC)CCCC(C)Nc1ccnc(/C=C/c2ccc(Cl)cc2)c1 (configuration not stated)	45.5%
COC1=CC(=O)c2nc(Cl)ccc2C1=O	21.7%
COc1ccccc1NC(=O)C1=C(C)NC(C)=C(C(=O)Nc2ccccc2OC)C1c1cccc([N+](=O)[O-])c1	41.6%
N=c1c(C(=O)OCc2ccccc2)ncc(CCl)n1O	95.9%
Cc1nc2c(ccc3ccccc32)s1	99.7%
CC(=O)OCC1OC(OC2=C(CC=C(C)C)C(=O)c3ccccc3C2=O)C(OC(C)=O)C(OC(C)=O)C1OC(C)=O (configuration not stated)	-6.07% (active)
O=S(=O)(O)CC(O)CN1CCN(CCO)CC1 (configuration not stated)	81.1%
Cc1cc(OCCO)cc(C)c1Cl	97.2%
CC1Cc2ccccc2O1 (configuration not stated)	106%
O=c1cc(-c2ccccc2)oc2c1ccc1ccccc12	84%
CCOC(=O)C1=C(C)NC(=O)NC1c1cccs1 (configuration not stated)	102%
CC(=O)c1ccc(C)c(N)c1	92.8%
COc1ccc(/C=C/c2cccc[n+]2C)cc1	87%
NC(=S)NN=C1CCCC1	89.9%
CCN(CC)c1ccc2nc3ccc(=[N+](CC)CC)cc-3oc2c1	4.1% (active)
CCCC(=O)Nc1ccc2c(c1)CN1C(=O)c3ccccc3C1=N2	98.6%

Compound	growth
O=C(O)CCCC(=O)O	95.1%
O=[N+]([O-])c1ccc(/C=C/C=C/c2ccccc2)c(Cl)c1	94.1%
Cc1cc2nc(CC(=O)c3ccccc3)c(=O)[nH]c2cc1C	88.4%
N#Cc1c(N)sc(=S)c2c1CCCC2	100%
CCCCCCCCOC(=O)c1ccccn1	97.4%
CCN(CC)C(=O)/C=C(/C)c1ccccc1	93.4%
CC1C(=O)c2ccccc2CC1C(=O)O (configuration not stated)	97.6%
CCOc1ccc2[nH]c(=S)sc2c1	101%
CCC(C)(O)c1ccc(C)cc1 (configuration not stated)	99.6%
O=c1c2ccccc2c(Br)c(Br)c2ccccc12	95.7%
O=[N+]([O-])c1ccc(Sc2ccncn2)c([N+](=O)[O-])c1	71.9%
C/C(=C\c1cc(Cl)ccc1OCC(=O)O)[N+](=O)[O-]	96.2%
COc1nc(N)nc2c1ncn2C1OC(CO)CC1O (configuration not stated)	99.2%
O=c1cc2oc3cc(O)c(O)cc3c(-c3ccccc3O)c-2cc1O	73.9%
COc1cc(C(=O)N/N=C/c2cccc([N+](=O)[O-])c2)cc(OC)c1OC	67.5%
CC1(C)Nc2cccc3c(N=Nc4ccc(N=Nc5ccccc5)c5ccccc45)ccc(c23)N1	89.6%
Oc1ccc(Cc2ccccc2)c2cccnc12	23.4%
O=[N+]([O-])c1cccc2nsnc12	97.3%
CC(C)CCCC(=O)O	94.8%
